Laboratory results as given in PubChem BioAssay AID1347426 (Functional Genomics Laboratory (NCATS/FGL), 2020).
In all, about 31,000 sequences went through this assay and about 1,400 (4.5%) were called active. The entries come from a sample that favours actives as a whole. Unmarked numbers belong to inactive results.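 The calls were made as follows: active = median seed-adjusted z-score above 1 or below -1; inactive = the rest.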

Test: Novel Modifiers of Survival Motor Neuron (SMN) Protein: Gene Identification via Genome-wide siRNA Screen;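 also: luminescence tracks full-length SMN protein made from the SMN2 reporter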
Details: HEK293T SMN2-luciferase reporter, siRNA knockdown, 72 h; actives lie on both sides
In short: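 HEK293T cells stably expressing an SMN2 splicing/cDNA-luciferase reporter were reverse-transfected with a druggable-genome siRNA library and read by luminescence at 72 hours; hits defined by MAD score above 1.0 or below -1.0.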

| Sequence | median seed-adjusted z-score |
| --- | --- |
| GCCUAUGACCUUCUACUUUTT against SLC31A1 | 0 |
| CACCAGGACCAGUUAAAAATT against MVD | -0.561 |
| GAACCUUCGGGAGAACCUUTT against FKBPL | -1.11 (active) |
| CGUUCAGUCCGUCACCCAATT against GATAD2A | -0.715 |
| GGACUUUGAUUGCUAGCAATT against CTRC | -0.104 |
| CGGCAACUUCAAUAACAGUTT against LPHN1 | -1.03 (active) |
| AGAUCGACGUGAUCAAGCATT against GNAS | -0.531 |
| CGGUCACAAUUUGCGCUGATT against ST8SIA3 | -0.848 |
| ACUCCUACAUGUACAUUCUTT against KCNE3 | -1.33 (active) |
| GGCAGAUGAUGGUAUCACATT against CNGA4 | 0.125 |
| CAUCGAAUCCUUACCCGAATT against AASDHPPT | 0.64 |
| GCACGAAGCUUUCCCUGGATT against KRT78 | 0.306 |
| GUUAUCCUCUAAUUGAUAATT against B3GALNT1 | 0.128 |
| GCAUGUAAGAAUCCACAAUTT against ZNF187 | 0.419 |
| GACCGGCCGUUCAGAAUGATT against RPUSD1 | 0.327 |
| CGUGGGAUAUGUUGACGGATT against BTNL3 | 0 |
| GGGCUGCACCAAAGCCUAUTT against KLF14 | 0.0241 |
| CAAACUUCCCGAUAGAGAATT against CTDP1 | -2.29 (active) |
| CAAAGGAUGUCAUUCGUAATT against CKAP5 | -1.87 (active) |
| GGUGCAAGAGAGUCCGUUUTT against D2HGDH | -0.637 |
| GGAUGAGAAGAGACGUAGATT against DNMT1 | 0.185 |
| AGAUGUACCUGUUCGUGUATT against DNASE1L2 | -0.228 |

| Sequence | median seed-adjusted z-score |
| --- | --- |
| CGCUGAUACUAACAAUUGATT against AOX1 | -0.0717 |
| CCAUGUUCAUCAAAACUCUTT against ARHGAP1 | -1.14 (active) |
| GGAAUUUCGGCACUCAGAATT against CHIT1 | -0.578 |
| GAACCUACAUCAUCAGUAUTT against GJA1 | 0.348 |
| CAGUGAAGGUGAAAUUCGATT against UCHL5 | -0.358 |
| CAACCUUUCUUGUUAGUAATT against DHRS7 | 0.255 |
| GGAAUAGAACAAUUGAAAATT against ZDHHC3 | 0.229 |
| CCCUACAUGUGAACAACGATT against PRPF8 | -1.54 (active) |
| GCUACUAUGCUGAAGAUCATT against CDH18 | 0.21 |
| GUUUGCAUGUGACAAUGGATT against PPTC7 | 0.49 |
| AGAGCACCAGAAGACACAATT against GJC3 | -0.137 |
| CCACAGAUGUGCAUAAACATT against NFKB2 | -0.132 |
| GCUGUGAGAUUUACUCUGATT against ALAS1 | -1.15 (active) |
| GCAAGUACCUGAGAACGGATT against APOB | -0.0862 |
| GUUGAGCCCUUGUAUAUUATT against UBE2C | 0 |
| ACAAAAUUGCUACAUCAAATT against ECHDC1 | 0.554 |
| CAAGUGGGCUGAGUACCAUTT against PHPT1 | 1.27 (active) |
| GCACUUUAGAAUCACACGATT against TRMT6 | 0.069 |
| CCAAGGACCUGGUCUGAAATT against CUGBP1 | 0.086 |
| GACUCUCUGAGGUAGAAAATT against EPN3 | 0.184 |
| GAAAAGGGAUAACUACGAATT against HIVEP3 | 0.516 |
| GACAGAAGAUCAAUAUGAATT against ETS2 | 0.636 |

| Sequence | median seed-adjusted z-score |
| --- | --- |
| GAUGUACCUUGAUACAGUATT against IDH3A | 0.137 |
| GCAGACCACCUGAAUAUGATT against TRO | 2.04 (active) |
| GAUUAUUGAGCAUAAGAUUTT against ZNF277 | -0.0374 |
| GGAUCUCAGUCAAAGGCAUTT against CPZ | -0.0748 |
| CAGUGUUAGUACUCGAUAATT against EXT2 | -0.127 |
| GCCUUUAUGUGGACAUUAATT against SLCO2B1 | 0.289 |
| GGACUACAAAGUCGACCAATT against NDUFB10 | -0.39 |
| GCACUGUCUUUGUAUCUGATT against SFXN2 | 0.365 |
| CAAUAUGAAGGUCGAAUUATT against TPR | -1.03 (active) |
| GAUCCUAUCGUAGACAUGATT against ZNF440 | 0.208 |
| GGAUGCGUUUUCUGACAAATT against GPR149 | -0.186 |
| GGCUCGCUUUGAAAAGCUATT against LIN7A | -1.39 (active) |
| CACCUUUUCUGGAUAGAGATT against DSC1 | -0.151 |
| GGGAAGGCAAUAAAACUUATT against TAAR9 | -1.07 (active) |
| GAUACGCCCUUAUAAUGCATT against ZBTB11 | -0.105 |
| CCUAUGAUAUGGUUCCAGATT against COX5A | -0.348 |
| CGGCGGAGUUUAUAGAUAATT against BCKDHA | -0.299 |
| GGACAGACACGUCAGCAAATT against TMEM171 | 0.278 |
| GCAUCGGGAAUAAAAUUUATT against LSM2 | -1.48 (active) |
| CGCUUGGAGAGGCUACAAATT against FXR2 | -0.133 |
| GCCGGAAACAAAUACGUGATT against ZNF677 | -0.441 |
| GCAUAAUAAGGGUAGGGAUTT against DDX53 | -0.136 |

| Sequence | median seed-adjusted z-score |
| --- | --- |
| CAAACAUCUAUGCAGCAAATT against MS4A8B | 0.207 |
| CGAGUUCUAUCUUGAGAAUTT against TEX13A | -1.22 (active) |
| GAAUUAUGGAUGACGAUAATT against CAPSL | -0.168 |
| ACAUGGUUAUUCCCAGUGATT against AKR1CL2 | -0.949 |
| CCCUAUCCAUGUUCCAUGUTT against HDAC10 | -0.165 |
| AAAGAAUGCGUGCUUUUAATT against RABGGTA | -0.0601 |
| CAACUGCAAGAGGACUGUATT against SLC10A4 | 0.069 |
| GGCCUUCGGCUAAAAGAGATT against KIF22 | 0.283 |
| GGGAGUGACAUAUCCAAGATT against CCL26 | -0.01 |
| CAUUAACCAGUGAACGCAATT against AADAT | 0.0891 |
| GUCCUGAAGUCACUCCGAUTT against FUT10 | -0.629 |
| CCAACAAUUUAGUAGUUAUTT against TBP | -1.25 (active) |
| CAAUGGUGUCUACAAGAUUTT against SLCO1C1 | 0.071 |
| ACAUCCGAGUUUAUCCUGATT against SFRS9 | -0.144 |
| CAAACUUAAAGGUCAGAAATT against WHSC1 | 1.17 (active) |
| CUUCCAAUGUUAAUGGACATT against VHLL | -0.0852 |
| GGAAGACAAUUGCUAAGGUTT against TRO | 2.04 (active) |
| CGACAUCAGCUGAUAAUCATT against NPY1R | 0.76 |
| GGAAGAAAGUAUAAUAGAATT against MAFG | 0 |
| GAGUUAGGGAAAAAGCGUATT against ANK3 | 0.0252 |
| UGAUGCCUGUGAUACACUATT against NEU1 | -0.425 |
| GGUGGUGAAUGAAGGUUCATT against HINT1 | 0.873 |

| Sequence | median seed-adjusted z-score |
| --- | --- |
| GAACGAGCUGGAUCCAUUATT against ARSF | 0.111 |
| AGAUUGAAAUCGACUUUGATT against BRD4 | 1.13 (active) |
| GGAUCGUAGUGAAACCGAUTT against DDX17 | 0.231 |
| GAAUGAUCGUGAUCCUCGUTT against AHCTF1 | -0.501 |
| GCAUAACUGUAGACUACAATT against ADAM32 | 1.75 (active) |
| GUUUAUUUCGUACACUAAATT against KTI12 | 0.0814 |
| GAUGUGAAAUGGAGAAGUATT against KLF5 | -0.338 |
| CAACCAAAGUCGAAUAUGATT against PLK1 | -2.57 (active) |
| GGCGACAGAUGUGAAAGAATT against LDLR | -0.142 |
| CACAACAUCUUGUAAGACUTT against GNG13 | -0.516 |
| CACUCAGACGGGACGUUCATT against SCT | -0.454 |
| GUUCCGAAGUGGUCUCAUUTT against MINPP1 | -0.0107 |
| GACCUACUCUAGUGACAGATT against TRERF1 | -0.0952 |
| CAGUGACUGUUGUUGGUCUTT against PKD1L3 | -0.658 |
| GCAUCGACAUGGUUUCCGATT against GABRB3 | 0.0757 |
| GCUCGGCAUCUGUUGGUUATT against SIRT3 | -0.341 |
| GAAGAGUGCUUGAAAUUUUTT against GFRA1 | 0.125 |
| GAAUAUUCUCGAUUUAAUATT against PPP1R3D | 0 |
| GGUGCGGCCCUAUUACUUUTT against RPUSD2 | -0.215 |
| CCUCGGCUCCAGCAAAUCATT against CACNB1 | 0.225 |
| GCACACUUGAGUUUGUGUATT against HES6 | 0.71 |
